# GPT2 inh – blocks human glutamate pyruvate transaminase 2 | Q8TD30 | Recombinant GPT2, coupled pyruvate oxidase/HRP Amplex Red fluorescence | Potency, µM (top dose mostly 57.7 µM), without a hit: at the top dose activity change, negative = inhibition, hits mostly inhibitors | hit rate 0.25% among 100,000; further: nearly all actives have a fitted effect of over 60% in size
# Target sequence (Q8TD30 whole entry, looked up): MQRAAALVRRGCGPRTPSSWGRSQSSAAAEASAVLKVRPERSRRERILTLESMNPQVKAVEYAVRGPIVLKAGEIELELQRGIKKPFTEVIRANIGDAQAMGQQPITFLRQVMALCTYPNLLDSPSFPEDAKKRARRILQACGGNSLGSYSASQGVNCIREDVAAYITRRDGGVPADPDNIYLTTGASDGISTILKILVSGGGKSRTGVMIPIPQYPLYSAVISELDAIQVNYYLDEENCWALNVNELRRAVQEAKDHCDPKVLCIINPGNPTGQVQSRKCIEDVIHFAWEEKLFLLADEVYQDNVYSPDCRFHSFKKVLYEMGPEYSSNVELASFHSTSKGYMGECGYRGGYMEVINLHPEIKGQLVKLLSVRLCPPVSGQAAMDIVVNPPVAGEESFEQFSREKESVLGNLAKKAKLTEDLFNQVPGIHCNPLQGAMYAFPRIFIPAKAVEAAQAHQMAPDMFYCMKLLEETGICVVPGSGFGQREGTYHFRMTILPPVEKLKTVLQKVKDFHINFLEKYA
#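 GPT2 10ng/uL, a-KG 250uM, L-Ala 2mM, HEPES pH7.5 + 0.0001% Tween; 30 min RT. Then Amplex mix (PO/HRP/ThPP), 30 min RT dark, fluorescence. AOA 50uM used as positive control.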
# NPR1 antag – antagonists of human natriuretic peptide receptor Npr1 | P16066 | HEK293 hNpr1 GloSensor cGMP, ANP-stimulated luminescence | Potency, µM (series often up to 46.3 µM), inactives show at the top dose activity change, negative = inhibition, usual class: inhibitors | hit rate 1.6% among 76,000; calls by dose curve; further: nearly all actives have a fitted effect of over 60% in size
#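 Compound pre-incubated 30 min at room temperature on GloSensor-loaded HEK293 cells stably carrying hNpr1 and the pGS-40F cGMP biosensor. Stimulation uses hNppA at 0.1 nM final; luminescence is taken at baseline and 20 min post-agonist.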
# Luciferase inh – inhibitors of firefly (Photinus pyralis) luciferase; purified P. pyralis luciferase, luminescence, biochemical; Potency, µM (top dose mostly 115 µM), actives largely listed as inhibitors; hit rate 2.5% among 76,000; AID 1347043; further: nearly all actives have a fitted effect of over 65% in size
#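 FLuc 10nM, D-luciferin 10uM, ATP 10uM, Mg acetate 10mM, Tris acetate pH 7.5, Tween/BSA; cpd qHTS; enzyme added last; CCD luminescence.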
# NIH3T3 tox – cytotoxic compounds in NIH 3T3 cells | NIH 3T3 viability, CellTiter-Glo ATP luminescence, 48-72 h | Potency, µM (doses to about 96.7 µM), for the others: at the top dose activity change, negative = cytotoxicity, usual class: inhibitors | hit rate 4.3% among 94,000 | AID 1345082; further: nearly all actives have a fitted effect of over 55% in size
#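 Cytotoxicity is measured as loss of cellular ATP: NIH 3T3 cells (400/well) are exposed to compound for 48 or 72 hr at 37 °C, then CellTiter-Glo luminescence is imaged after 10 min at room temperature.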
# HEK cytotox – HEK 293 cell cytotoxicity; HEK 293 viability, ATP luminescence (CellTiter-Glo), 48-72 h; Potency, µM (series often up to 115 µM), for the others: top-dose activity change, negative = cytotoxicity, usual class: inhibitors; hit rate 6.6% among 94,000; AID 1345083; further: nearly all actives have a fitted effect of over 60% in size
#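 CellTiter-Glo luminescence (cellular ATP) was read after 48 or 72 hr of compound exposure at 37 degree Celsius. Cells were HEK 293 plated at 250 cells/well.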
# Numbers without * were called inactive; i = inactive; ? = inconclusive; nt = not tested or not shown; ! = not confirmed by another sample; [ ] = remark or other dose. An excerpt weighted towards active compounds, which were near 10% of everything screened. Unless noted, the call rests on the fitted dose curve; in most records, active means well fitted curve in the direction sought with a large enough effect; inconclusive means small, poorly fitted or top-dose-only effect, or another doubt; inactive means no such curve, though single readings can be large; an effect the other way counts as inactive or inconclusive. On the % scale 0 is the no-effect control and ±100 the full control effect; potency means the concentration at half of the fitted maximal effect.
SMILES,GPT2 inh,NPR1 antag,Luciferase inh,NIH3T3 tox,HEK cytotox
COc1ccc(CC(=O)N2CCCN(c3cc(-c4ccccc4)[nH]n3)CC2)cc1,?,0.0%,i,-25.1%,?
O=C(CCc1conc1-c1cccc(F)c1)NCc1ccc(F)cc1,i,-5.5%,44.7µM*,?,?
COc1cccc(-c2cn3cc(C(=O)NCC4CCCCC4)nc3s2)c1,-7.4%,nt,nt,?,22.4µM*
Cc1ccc(-c2ccccc2CN2CCN(C(=O)N(C)C)CC2)cc1Cl,1.3%,nt,nt,?,31.6µM*
Cc1nn(-c2ccccc2)c2c1C(C1CC1)N(CC1CN(C(=O)N(C)C)C1)C2=O (stereo not given),nt,nt,nt,?,44.7µM*
COCCCNC(=O)N1CC2(CCCCC2)CC1COc1ccc(OC)cc1 (stereo not given),2.0%,nt,nt,?,?
O=C(CCC1CCN(S(=O)(=O)N2CCCC2)CC1)Nc1ccccc1Cl,-14.1%,-6.6%,i,?,?
CN(Cc1noc2c1CCCC2)Cc1nnc(C2CC(N)C2)n1C (stereo not given),i,-1.7%,i,1.8%,i
COc1ccc(-c2cn3cc(C(=O)NCC4CCCCC4)nc3s2)cc1,i,nt,nt,-31.3%,?
CN1C(=O)[C@@H]2C[C@@H](O)CN2C2(CN(Cc3ccc(F)c(F)c3)C2)C1=O,?,-0.4%[70.6 µM],i,-10.1%[174 µM],-0.5%[172 µM]
CC(=O)Nc1ccc(S(=O)(=O)N[C@H]2C[C@@H](c3nc(C)no3)N(C)C2)cc1,0.8%[88.5 µM],-1.0%[70.6 µM],i,3.9%[174 µM],-2.9%[172 µM]
Clc1ccccc1CNC[C@H]1Cn2cc(-c3ccccc3)nc2CO1,-6.6%[88.5 µM],-17.4%[70.6 µM],56.2µM*,?,100µM*
COc1ccc(-c2cc3c(ccn3C)c(C(=O)NCc3cccnc3)n2)cc1,3.4%[88.5 µM],-29.6%[70.6 µM],?,?,112µM*
O=C(NC1CCN(c2ccc3nnc(C4CC4)n3n2)C1)c1ccncc1 (stereo not given),nt,nt,nt,?,-0.8%[172 µM]
CN1CCN(c2cc(=O)c3ccnc(-c4ccc(CO)cc4)c3o2)CC1,-5.5%[88.5 µM],5.1%[70.6 µM],i,?,i
O=C1Nc2ccccc2O[C@H]2C[C@@H]1N(Cc1ccc(C(F)(F)F)cc1)C2,?,?,i,?,70.8µM*
COc1ccc(NC(=O)[C@@H]2C[C@@H](c3ccc(F)cc3)N(Cc3ccccc3)C2)cc1,-14.4%[88.5 µM],-19.2%[70.6 µM],i,-15.5%[138 µM],?
COc1cc(NC(=O)C2CCN(C(=O)c3ncn4c3COC(c3ccccc3)C4)CC2)cc(OC)c1 (stereo not given),1.4%,-5.3%,25.1µM*,-6.7%,-18.5%
CCCCc1cc(C[C@H]2CNCC[C@H]2CC(=O)Nc2nccs2)no1,4.4%[88.5 µM],-11.9%[70.6 µM],63.1µM*,?,?
O=C(Nc1cccc(Cl)c1)C1CCc2sc(C(=O)N3CCCC3)cc2C1 (stereo not given),i,?,i,28.2µM*,39.8µM*
O=C(Nc1ccccc1)N1C[C@@H](CO)[C@@H]2Oc3c(F)cccc3[C@@H]21,nt,nt,nt,?,-22.8%
COc1ccnc(-c2nnc3ccc(N(C)c4ccccc4)nn23)c1,0.6%[88.5 µM],-12.6%[70.6 µM],i,20µM*,44.7µM*
COCCC(=O)N1CCC2(CC1)C(=O)N(C)c1ccccc12,-7.1%,2.5%,i,?,2.4%
COC(=O)N1CCCN(c2nccc(Nc3ccc(C)cc3)n2)C1,?,nt,nt,35.5µM*,50.1µM*
COc1cccc(CCNC(=O)c2c(C)noc2-c2cc(OC)cc(OC)c2)c1,-4.1%,-15.0%,i,?,?
SMILES,GPT2 inh,NPR1 antag,Luciferase inh,NIH3T3 tox,HEK cytotox
COc1ccc(C2Cn3cnc(C(=O)N4CCC(C(=O)NCc5ccco5)CC4)c3CO2)cc1 (stereo not given),i,-7.0%,i,i,3.5%
COc1ccc(-c2cc(CC3(NCCC(C)C)COC3)no2)cc1,-4.9%[88.5 µM],-16.8%[70.6 µM],i,?,?
CCOc1ccccc1NC(=O)N1CCN(C(=O)N2CC3CC(C2)[C@H]2CCCC(=O)N2C3)CC1 (stereo not given in full),-2.0%,-0.6%,i,i,9.4%
Cc1ccc(C(=O)N2CCCC3(CCNCC3)CC2)cc1Cl,-27.4%,-0.6%,i,79.4µM*,?
CC1=C[C@@H](CNCc2ccccc2)[C@H](C(C)C)C[C@H]1Cc1nc2c(C)cccc2[nH]1,-2.3%[88.5 µM],?,i,28.2µM*,25.1µM*
CC(C)(C)c1cc(C[C@H]2CNCC[C@H]2CC(=O)N2CCC(Cc3ccccc3)CC2)no1,i,3.1%,i,28.2µM*,22.4µM*
CN1CCC(N2CC[C@H]3COC(=O)N3c3cc(F)ccc3C2)CC1,i,2.9%[70.6 µM],i,-1.2%[174 µM],-2.7%[172 µM]
COc1ccc(CNC(=O)c2c(OC)cc(=O)n3c2CCCC3)c(OC)c1,i,-2.6%,i,i,-5.1%
O=C(C1CC1)N1CCc2nc(-c3ccc(Cl)cc3)nc(-c3ccccc3)c2C1,-0.1%,-0.6%,i,?,39.8µM*
COc1ccc(C(=O)Nc2nc3c(s2)C[C@@H]2[C@](C)(CO)[C@H](O)CC[C@@]2(C)[C@@H]3CC(=O)N(C)Cc2ccccc2)cc1,-2.2%,-15.1%,i,?,?
CCN(CC)C(=O)C[C@@H]1CCNC[C@@H]1Cc1cc(-c2ccccn2)on1,-19.5%[88.5 µM],-3.7%[70.6 µM],i,-25.0%[174 µM],1.1%[172 µM]
Cc1coc2c1C(=O)C(=O)c1c-2ccc2c(C)cccc12,2.24µM*!,nt,nt,nt,nt
Cc1ccc(-n2c(C3CCN(C(=O)Cc4cccc(F)c4)CC3)n[nH]c2=O)cc1,2.9%,14.9%,i,10µM*,-0.9%
COC(=O)[C@@H]1[C@H]2C[C@@H]3c4[nH]c5ccccc5c4CCN3C[C@@H]2CC[C@@H]1O,i,nt,nt,nt,nt
CCCCCNC(=O)CNC(=O)c1ccc(-c2cnc3ccccc3c2)cc1,1.4%,nt,nt,?,?
COc1cccc(CN2Cc3nc(-c4ccncc4)ccc3OCC2=O)c1,2.3%[88.5 µM],-29.2%[70.6 µM],i,?,?

# Assay outcomes deposited in PubChem by National Center for Advancing Translational Sciences (NCATS).
